Assay results taken from the supplement of paper PMC6411743.
± gives the standard deviation of the averaged measurements. Targets with the largest changes are over-represented here; the source holds about 6,200 in all.

Compound: Nc1ncnc2c1ncn2[C@@H]1O[C@H](COP(=O)(O)OP(=O)(O)NP(=O)(O)O)[C@@H](O)[C@H]1O [adenylyl imidodiphosphate]
Experiment: NP40-soluble protein abundance relative to vehicle (solubility fold change) (ratio); higher = more soluble protein in presence of AMP-PNP
In short: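 Values are fold changes against the detergent-processed vehicle, based on vsn-normalised intensities. Jurkat crude lysate was treated at eight concentrations from 0.1 to 10 mM (10 min at room temperature, then 3 min at 37 °C), solubilised with 0.8% NP40 and benzonase, ultracentrifuged and analysed by TMT-labelled LC-MS/MS over three independent experiments.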

Sequence of UniProt P36873 (P36873 whole entry, looked up, one chain of several): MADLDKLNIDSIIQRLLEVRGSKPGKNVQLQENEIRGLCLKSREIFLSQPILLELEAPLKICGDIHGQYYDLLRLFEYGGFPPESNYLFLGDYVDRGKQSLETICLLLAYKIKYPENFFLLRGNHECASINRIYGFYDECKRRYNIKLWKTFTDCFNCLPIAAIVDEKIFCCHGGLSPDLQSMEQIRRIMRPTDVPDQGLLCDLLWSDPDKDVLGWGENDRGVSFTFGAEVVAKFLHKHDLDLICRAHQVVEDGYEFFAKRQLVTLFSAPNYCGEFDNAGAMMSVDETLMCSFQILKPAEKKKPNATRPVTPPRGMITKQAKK
Sequence of UniProt O43670 (O43670 whole entry, one chain of several): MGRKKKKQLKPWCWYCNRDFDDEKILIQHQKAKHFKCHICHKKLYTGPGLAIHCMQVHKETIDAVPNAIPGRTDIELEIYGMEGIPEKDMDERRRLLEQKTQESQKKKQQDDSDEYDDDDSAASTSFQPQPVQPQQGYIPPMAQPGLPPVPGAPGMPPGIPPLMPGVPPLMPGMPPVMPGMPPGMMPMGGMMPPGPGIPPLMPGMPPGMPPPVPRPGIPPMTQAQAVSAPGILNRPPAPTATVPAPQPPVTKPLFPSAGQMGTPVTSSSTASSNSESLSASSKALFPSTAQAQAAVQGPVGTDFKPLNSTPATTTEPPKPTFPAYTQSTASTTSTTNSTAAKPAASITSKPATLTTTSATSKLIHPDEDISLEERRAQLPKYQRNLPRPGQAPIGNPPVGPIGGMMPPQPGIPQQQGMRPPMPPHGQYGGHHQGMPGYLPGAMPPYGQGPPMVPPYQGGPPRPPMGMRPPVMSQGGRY
Sequence of UniProt Q8WTS6 (Q8WTS6 whole entry, one chain of several): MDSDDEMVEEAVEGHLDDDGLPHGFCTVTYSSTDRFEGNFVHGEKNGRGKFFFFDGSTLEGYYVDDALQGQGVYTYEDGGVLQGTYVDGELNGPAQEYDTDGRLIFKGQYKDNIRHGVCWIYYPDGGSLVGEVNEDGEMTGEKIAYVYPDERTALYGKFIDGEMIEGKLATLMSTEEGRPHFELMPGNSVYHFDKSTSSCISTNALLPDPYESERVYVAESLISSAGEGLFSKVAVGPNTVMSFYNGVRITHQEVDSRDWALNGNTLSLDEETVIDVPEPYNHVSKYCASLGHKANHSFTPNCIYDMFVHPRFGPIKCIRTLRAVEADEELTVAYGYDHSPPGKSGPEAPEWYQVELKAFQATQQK
Sequence of UniProt Q13506 (Q13506 whole entry, one chain of several): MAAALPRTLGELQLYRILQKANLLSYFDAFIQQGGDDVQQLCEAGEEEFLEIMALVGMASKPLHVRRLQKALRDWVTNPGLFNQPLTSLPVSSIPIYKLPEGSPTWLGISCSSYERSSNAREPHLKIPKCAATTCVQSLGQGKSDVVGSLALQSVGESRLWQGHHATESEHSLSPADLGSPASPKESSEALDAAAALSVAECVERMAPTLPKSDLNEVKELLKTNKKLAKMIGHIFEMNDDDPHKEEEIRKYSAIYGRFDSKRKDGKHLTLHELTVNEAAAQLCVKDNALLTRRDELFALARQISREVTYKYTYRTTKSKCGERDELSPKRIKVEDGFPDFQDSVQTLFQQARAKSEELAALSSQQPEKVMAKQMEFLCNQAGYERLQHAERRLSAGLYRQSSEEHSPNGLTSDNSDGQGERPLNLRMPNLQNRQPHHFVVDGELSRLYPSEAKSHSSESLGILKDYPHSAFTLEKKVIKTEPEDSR
Sequence of UniProt Q9NQV6 (Q9NQV6 whole entry, one chain of several): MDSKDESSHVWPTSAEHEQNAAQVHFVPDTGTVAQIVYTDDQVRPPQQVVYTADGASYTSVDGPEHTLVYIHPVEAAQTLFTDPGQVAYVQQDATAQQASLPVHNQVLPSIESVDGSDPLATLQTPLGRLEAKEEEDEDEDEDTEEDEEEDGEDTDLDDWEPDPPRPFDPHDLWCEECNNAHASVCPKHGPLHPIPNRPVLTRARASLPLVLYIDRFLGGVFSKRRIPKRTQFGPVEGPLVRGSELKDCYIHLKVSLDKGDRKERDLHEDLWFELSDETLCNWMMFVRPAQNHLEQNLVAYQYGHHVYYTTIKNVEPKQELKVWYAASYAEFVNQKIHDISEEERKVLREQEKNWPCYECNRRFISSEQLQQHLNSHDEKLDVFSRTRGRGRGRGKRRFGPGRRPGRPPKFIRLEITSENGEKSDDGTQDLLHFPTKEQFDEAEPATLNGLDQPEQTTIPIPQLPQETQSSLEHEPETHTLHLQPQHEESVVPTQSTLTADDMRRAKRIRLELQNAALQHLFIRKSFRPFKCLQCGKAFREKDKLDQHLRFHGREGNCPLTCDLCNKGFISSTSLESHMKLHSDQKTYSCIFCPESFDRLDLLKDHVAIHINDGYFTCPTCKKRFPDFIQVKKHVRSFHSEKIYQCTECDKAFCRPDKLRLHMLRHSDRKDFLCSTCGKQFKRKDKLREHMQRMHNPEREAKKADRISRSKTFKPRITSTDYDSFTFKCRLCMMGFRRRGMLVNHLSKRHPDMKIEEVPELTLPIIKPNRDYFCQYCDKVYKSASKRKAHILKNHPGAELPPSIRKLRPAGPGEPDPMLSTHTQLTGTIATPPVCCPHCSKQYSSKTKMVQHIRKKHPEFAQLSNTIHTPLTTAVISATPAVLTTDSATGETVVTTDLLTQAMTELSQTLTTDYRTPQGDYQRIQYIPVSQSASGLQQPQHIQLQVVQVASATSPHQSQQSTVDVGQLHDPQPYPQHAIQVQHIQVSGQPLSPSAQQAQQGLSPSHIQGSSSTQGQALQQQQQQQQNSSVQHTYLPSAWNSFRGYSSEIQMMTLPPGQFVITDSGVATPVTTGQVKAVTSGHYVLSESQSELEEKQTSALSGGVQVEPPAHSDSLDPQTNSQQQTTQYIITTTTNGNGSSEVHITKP
Sequence of UniProt Q5VW38 (Q5VW38 whole entry, one chain of several): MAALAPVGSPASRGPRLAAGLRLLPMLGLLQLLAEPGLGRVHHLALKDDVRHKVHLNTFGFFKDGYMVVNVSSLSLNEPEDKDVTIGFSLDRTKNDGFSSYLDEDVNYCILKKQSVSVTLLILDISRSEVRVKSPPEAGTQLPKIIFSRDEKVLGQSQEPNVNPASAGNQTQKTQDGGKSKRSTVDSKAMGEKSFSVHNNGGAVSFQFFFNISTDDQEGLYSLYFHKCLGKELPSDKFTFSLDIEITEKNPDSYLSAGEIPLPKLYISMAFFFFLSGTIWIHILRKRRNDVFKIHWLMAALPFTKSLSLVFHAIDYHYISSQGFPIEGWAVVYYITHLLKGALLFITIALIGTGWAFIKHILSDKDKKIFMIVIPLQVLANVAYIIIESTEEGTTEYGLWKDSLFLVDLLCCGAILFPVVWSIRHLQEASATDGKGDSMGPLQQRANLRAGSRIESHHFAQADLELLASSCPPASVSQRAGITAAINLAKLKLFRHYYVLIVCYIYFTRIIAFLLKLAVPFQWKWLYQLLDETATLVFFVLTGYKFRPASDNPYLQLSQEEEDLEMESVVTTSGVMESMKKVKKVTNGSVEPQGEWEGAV
Sequence of UniProt Q99933 (Q99933 whole entry, one chain of several): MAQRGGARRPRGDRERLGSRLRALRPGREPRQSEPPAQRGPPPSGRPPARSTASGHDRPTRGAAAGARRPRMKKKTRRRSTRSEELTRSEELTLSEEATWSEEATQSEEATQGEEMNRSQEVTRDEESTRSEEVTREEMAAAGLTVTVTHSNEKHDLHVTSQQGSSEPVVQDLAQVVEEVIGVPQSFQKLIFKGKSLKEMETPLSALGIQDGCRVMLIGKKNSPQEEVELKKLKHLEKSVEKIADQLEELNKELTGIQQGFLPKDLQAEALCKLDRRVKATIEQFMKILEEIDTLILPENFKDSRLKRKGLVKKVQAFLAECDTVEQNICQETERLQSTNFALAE
Sequence of UniProt Q8NBQ5 (Q8NBQ5 whole entry, one chain of several): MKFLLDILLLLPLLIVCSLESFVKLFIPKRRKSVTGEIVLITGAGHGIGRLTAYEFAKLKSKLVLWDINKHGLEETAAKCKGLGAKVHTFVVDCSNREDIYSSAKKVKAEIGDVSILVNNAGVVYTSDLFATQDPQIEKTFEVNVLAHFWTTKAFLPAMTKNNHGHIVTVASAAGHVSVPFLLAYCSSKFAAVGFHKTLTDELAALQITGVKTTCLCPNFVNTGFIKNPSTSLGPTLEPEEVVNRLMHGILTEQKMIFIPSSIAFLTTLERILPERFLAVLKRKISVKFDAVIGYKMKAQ
Sequence of UniProt Q8N2M8 (Q8N2M8 whole entry, one chain of several): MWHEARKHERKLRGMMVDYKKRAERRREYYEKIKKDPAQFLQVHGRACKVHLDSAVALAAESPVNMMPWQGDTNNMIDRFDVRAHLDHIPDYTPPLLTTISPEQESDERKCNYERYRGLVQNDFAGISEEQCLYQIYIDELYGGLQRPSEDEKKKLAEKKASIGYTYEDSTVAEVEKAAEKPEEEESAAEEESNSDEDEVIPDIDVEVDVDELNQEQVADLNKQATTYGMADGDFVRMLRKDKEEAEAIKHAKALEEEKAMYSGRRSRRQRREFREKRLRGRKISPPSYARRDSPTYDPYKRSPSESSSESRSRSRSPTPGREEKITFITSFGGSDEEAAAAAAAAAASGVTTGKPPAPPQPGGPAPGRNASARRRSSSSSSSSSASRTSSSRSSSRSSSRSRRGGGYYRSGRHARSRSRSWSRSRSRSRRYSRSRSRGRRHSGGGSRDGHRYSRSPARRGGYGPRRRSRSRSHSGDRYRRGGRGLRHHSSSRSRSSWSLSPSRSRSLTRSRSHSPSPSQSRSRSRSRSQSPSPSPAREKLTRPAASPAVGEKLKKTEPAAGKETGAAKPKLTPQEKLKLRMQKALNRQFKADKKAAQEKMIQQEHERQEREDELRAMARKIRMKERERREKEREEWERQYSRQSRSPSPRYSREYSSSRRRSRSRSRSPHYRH
Sequence of UniProt Q96CD2 (Q96CD2 whole entry, one chain of several): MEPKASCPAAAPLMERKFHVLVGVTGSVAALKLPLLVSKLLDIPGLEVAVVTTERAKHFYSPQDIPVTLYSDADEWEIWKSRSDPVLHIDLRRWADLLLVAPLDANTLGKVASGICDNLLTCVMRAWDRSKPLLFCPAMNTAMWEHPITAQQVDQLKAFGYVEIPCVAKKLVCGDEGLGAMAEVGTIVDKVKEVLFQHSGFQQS

Target	NP40-soluble protein abundance (concentration: 1mM)	NP40-soluble protein abundance (concentration: 2mM)	NP40-soluble protein abundance (concentration: 4mM)	NP40-soluble protein abundance (concentration: 6mM)	NP40-soluble protein abundance (concentration: 8mM)	NP40-soluble protein abundance (concentration: 10mM)
A0A0A0MQS2|F5H0Q6 (UniProt Q8N2M8)	1.06 ± 0.049	1.13 ± 0.083	1.04 ± 0.064	1.06 ± 0.1	1.04 ± 0.043	1.06 ± 0.015
B4DXZ6|P51114 (UniProt P51114)	1.12 ± 0.029	1.17 ± 0.039	1.3 ± 0.055	1.43 ± 0.15	1.55 ± 0.2	1.62 ± 0.2
CDIPT (UniProt O14735)	0.928 ± 0.062	0.896 ± 0.042	1 ± 0.019	1.01 ± 0.088	1.03 ± 0.073	0.974 ± 0.039
ARPC2 (UniProt O15144)	0.974 ± 0.033	0.896 ± 0.11	0.937 ± 0.023	0.976 ± 0.031	0.994 ± 0.046	0.957 ± 0.048
B4E0Y9|Q8NBY1|Q9P289 (UniProt Q9P289)	0.999 ± 0.019	1.03 ± 0.059	1.01 ± 0.034	1.05 ± 0.036	1.01 ± 0.045	1.06 ± 0.039
B5MCX3|Q15019|Q15019-2 (UniProt Q15019)	1.027 ± 0.0023	0.997 ± 0.032	1.003 ± 0.0091	0.984 ± 0.026	0.98 ± 0.017	0.952 ± 0.037
J3QTA2|Q99933|Q99933-3|Q99933-4 (UniProt Q99933)	1.01 ± 0.028	1.029 ± 0.0083	0.992 ± 0.012	0.99 ± 0.03	0.965 ± 0.038	0.993 ± 0.021
J3KPP4|O95232 (UniProt O95232)	1.02 ± 0.036	1.06 ± 0.058	1.06 ± 0.019	1.22 ± 0.015	1.3 ± 0.039	1.51 ± 0.049
J3KQH6|P78364 (UniProt P78364)	1.01 ± 0.067	1.01 ± 0.02	1.01 ± 0.018	1.04 ± 0.047	1.03 ± 0.025	1.05 ± 0.032
UniProt O15400|O15400-2	1.01 ± 0.059	1.04 ± 0.1	0.993 ± 0.06	0.992 ± 0.035	0.976 ± 0.039	0.957 ± 0.038
A0A0A0MTG1|A0A0G2JIA5|A0A140T8Y0|A0A140TA35|A0A140TA36|A0A140TA40|A0A140TA45|Q5ST30|Q5ST30-4|A0A0G2JL52|B4E0K6|B7ZL25 (UniProt Q5ST30)	1 ± 0.017	0.992 ± 0.051	0.992 ± 0.02	0.98 ± 0.034	0.979 ± 0.022	0.969 ± 0.04
F8W1A0|P36873 (UniProt P36873)	0.983 ± 0.022	0.928 ± 0.056	0.972 ± 0.014	0.985 ± 0.03	0.986 ± 0.021	0.9667 ± 0.0073
H0YKD8|P46779 (UniProt P46779)	1.05 ± 0.14	1.02 ± 0.09	1.01 ± 0.13	0.993 ± 0.071	0.919 ± 0.098	1.05 ± 0.16
E9PLT2|P17480|P17480-2 (UniProt P17480)	1.08 ± 0.032	1.23 ± 0.06	1.32 ± 0.055	1.47 ± 0.026	1.56 ± 0.027	1.73 ± 0.044
G3V5N8|Q9HBF4|Q9HBF4-3 (UniProt Q9HBF4)	0.991 ± 0.012	0.986 ± 0.035	0.987 ± 0.054	0.96 ± 0.021	0.968 ± 0.0098	0.938 ± 0.047
H7C5G1|Q2TAA2 (UniProt Q2TAA2)	0.995 ± 0.037	0.975 ± 0.015	0.98 ± 0.028	0.972 ± 0.016	0.965 ± 0.022	0.981 ± 0.028
F8VU90|Q9NYL4|Q9NYL4-2 (UniProt Q9NYL4)	1.01 ± 0.042	1.04 ± 0.043	1.07 ± 0.062	0.997 ± 0.031	0.999 ± 0.084	0.994 ± 0.12
SCO2 (UniProt O43819)	0.972 ± 0.0067	0.949 ± 0.054	0.991 ± 0.04	0.95 ± 0.027	0.936 ± 0.015	0.934 ± 0.045
E9PLV1|Q9NQV6|Q9NQV6-1|Q9NQV6-2|Q9NQV6-4|Q9NQV6-5|Q9NQV6-6|Q9NQV6-7|E9PRS0 (UniProt Q9NQV6)	1 ± 0.012	0.963 ± 0.055	0.9952 ± 0.0059	0.989 ± 0.021	1 ± 0.034	0.98 ± 0.023
D6RCD0|Q8NBQ5 (UniProt Q8NBQ5)	0.995 ± 0.031	0.9738 ± 0.0077	1.01 ± 0.047	1.06 ± 0.079	1.04 ± 0.056	1.04 ± 0.064
C5orf51 (UniProt A6NDU8)	1.04 ± 0.014	1.03 ± 0.025	1.01 ± 0.025	0.9735 ± 0.0065	0.953 ± 0.017	0.95 ± 0.05
B8ZZS2|Q13506|Q13506-2 (UniProt Q13506)	0.9966 ± 0.0056	1.02 ± 0.019	0.9788 ± 0.0084	1.024 ± 0.0073	1.01 ± 0.029	1.008 ± 0.0093
UniProt O00567	1.08 ± 0.026	1.08 ± 0.024	1.16 ± 0.026	1.25 ± 0.056	1.37 ± 0.087	1.53 ± 0.12
E7EMP6|Q96FZ2 (UniProt Q96FZ2)	1.06 ± 0.015	1.01 ± 0.032	1.04 ± 0.021	0.9875 ± 0.0043	1.01 ± 0.016	1 ± 0.033
B5MCS2|Q8WTS6 (UniProt Q8WTS6)	0.93 ± 0.076	0.946 ± 0.039	0.946 ± 0.043	0.954 ± 0.032	0.957 ± 0.022	0.936 ± 0.042
F8VX04|Q9H2H9 (UniProt Q9H2H9)	1.14 ± 0.1	1.36 ± 0.19	1.1 ± 0.051	1.06 ± 0.094	1.01 ± 0.087	1.13 ± 0.19
CCNT1 (UniProt O60563)	1.1 ± 0.051	1.19 ± 0.074	1.21 ± 0.064	1.25 ± 0.12	1.31 ± 0.11	1.4 ± 0.14
H3BRQ0|Q96CD2 (UniProt Q96CD2)	0.997 ± 0.028	0.998 ± 0.014	0.9917 ± 0.0054	1.018 ± 0.008	1 ± 0.041	0.978 ± 0.011
G5E994|Q5VW38|Q5VW38-2 (UniProt Q5VW38)	1.026 ± 0.0089	1.01 ± 0.018	0.976 ± 0.02	0.983 ± 0.024	1.01 ± 0.021	1.018 ± 0.0091
J3QRS9|O43670|O43670-2|O43670-4|X6R4W8 (UniProt O43670)	1.09 ± 0.073	1.09 ± 0.087	1.15 ± 0.074	1.25 ± 0.065	1.29 ± 0.062	1.34 ± 0.1
